Shiga toxin inh: A qHTS for Small Molecule Inhibitors of Shiga Toxin | Vero cells, Shiga toxin protein synthesis inhibition reporter | 9.2% of 290,000 active | inhibition, % at 38.7 µM; in the data active = inhibition mostly above about 28%, no sharp cut-off; inactive = mostly below about 43%; note: 0% is about no effect
Tb PYK inh: qHTS of Trypanosoma Brucei Inhibitors; 0.12% of 410,000 active; Potency, µM (highest dose often 76.8 µM), for the others: at the top dose activity, negative = inhibition, usual class: inhibitors; pyruvate kinase (Trypanosoma brucei), Q57TT1; TbPYK enzyme, Kinase-Glo Plus ATP luminescence, 45 min; note: potency is the fitted concentration of half-maximal effect; % is set by controls: 0 for no effect and ±100 for the full control effect; nearly all actives have a fitted effect of over 50% in size
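T. brucei PYK with substrate was exposed to pin-transferred compounds across a concentration series, then started with 130 uM ADP (final). After 45 min at room temperature, Kinase-Glo Plus luminescence was read, normalized and curve-fitted.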
Giardia FBPA inh: qHTS Assay for Inhibitors of Fructose-1,6-bisphosphate Aldolase from Giardia Lamblia; Potency, µM (top dose mostly 59.6 µM), inactives show top-dose activity, negative = inhibition, usual class: inhibitors; 0.71% of 290,000 active; purified Giardia FBPA; A8B2U2; AID 2451, 2010; note: potency is the fitted concentration of half-maximal effect; % is set by controls: 0 for no effect and ±100 for the full control effect; nearly all actives have a fitted effect of over 55% in size
Target sequence (A8B2U2 whole entry, looked up): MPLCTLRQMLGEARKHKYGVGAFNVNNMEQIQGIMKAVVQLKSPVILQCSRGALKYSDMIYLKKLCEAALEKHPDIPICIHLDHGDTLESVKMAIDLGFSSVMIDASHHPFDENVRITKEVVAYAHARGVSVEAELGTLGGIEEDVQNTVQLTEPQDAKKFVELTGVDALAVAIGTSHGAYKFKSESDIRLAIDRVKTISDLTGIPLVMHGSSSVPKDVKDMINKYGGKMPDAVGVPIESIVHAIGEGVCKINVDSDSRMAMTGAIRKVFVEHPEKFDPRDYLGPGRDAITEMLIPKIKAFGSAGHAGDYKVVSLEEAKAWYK
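Giardia FBPA (40 nM reagent) was preincubated 10 min at RT with compound (up to 57.5 uM final), then substrate plus GAPDH/TPI/NAD/arsenate coupling system with diaphorase/resazurin was added; resorufin fluorescence (525/598 nm) was read after 20 min.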
RE007 growth inh: qHTS Assay for Inhibitors of the HIV-1 protein Vpr | 0.21% of 360,000 active | S. pombe RE007 Vpr strain, BacTiter-Glo ATP luminescence, 24 h | AID 651644, 2012 | Potency, µM (highest dose often 92.2 µM), without a hit: at the top dose activity change, negative = less growth, actives largely listed as inhibitors; active = well fitted falling curve with a large enough effect; inconclusive = small, poorly fitted or top-dose-only effect; inactive = no such curve, though single readings can be large or run the other way; note: potency is the fitted concentration of half-maximal effect; % is set by controls: 0 for no effect and ±100 for the full control effect; nearly all actives have a fitted effect of over 50% in size
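Fission yeast RE007 carrying one integrated HIV-1 vpr copy, seeded at OD 0.01 in PMG+AL medium with 23 nL pinned compound. Grown 24 h at 30 degrees; viability read by BacTiter-Glo luminescence after 5 min.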
LmPK inhibitor: qHTS Assay for Inhibitors of Leishmania Mexicana Pyruvate Kinase (LmPK); Q27686; purified LmPK, Kinase-Glo ATP luminescence, 1 h; Potency, µM (doses to about 57.5 µM), for inactives: at the top dose activity change, negative = inhibition, most hits filed as inhibitors; 0.37% of 290,000 active; AID 1721, 2009; note: potency is the fitted concentration of half-maximal effect; % is set by controls: 0 for no effect and ±100 for the full control effect
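ATP generated from ADP (0.1 mM) and PEP (0.5 mM) by 0.1 nM LmPK over 1 h at room temperature (pH 7.2 imidazole buffer) was detected by coupled luciferase luminescence. Values were normalized to uninhibited and no-enzyme wells.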
Cycloheximide cs: Cycloheximide Counterscreen for Small Molecule Inhibitors of Shiga Toxin | cell reporter, cycloheximide protein synthesis inhibition counterscreen | AID 2314, 2010 | max response, % | 12% of 300,000 active; in the data active = max response mostly above about 13%, no sharp cut-off; inactive = mostly below about 14%; note: read at 38.3 µM for the half of the compounds with a filed dose; 0% is about no effect
* = called active by the depositor; [ ] = dose if it differs, or a comment. The sample as a whole holds a higher share of hits than the screen did. Unless noted, calls come from the whole dose curve; as a rule, active = well fitted curve in the direction sought with a large enough effect; inconclusive = small, poorly fitted or top-dose-only effect, or another doubt; inactive = no such curve, though single readings can be large; an effect the other way counts as inactive or inconclusive.

How did CCn1ccc2c(OCC(=O)Nc3ccc(C)c(Cl)c3)cccc2c1=O do in these assays?
Tb PYK inh: -7%

What do the screens show for `O=C1c2ccccc2C(=O)N1CCC(=O)N1CCc2ccccc21`?
Tb PYK inh: -11%; RE007 growth inh: -5%

Results for CC1=C(C(=O)Nc2cc(C(=O)N(C)Cc3ccccc3)ccc2C)SCCO1 ?
Shiga toxin inh: -4; Tb PYK inh: -1%; RE007 growth inh: 17%; LmPK inhibitor: -6%; Cycloheximide cs: -12

How did CCCCOC(=O)Nc1ccc(S(=O)(=O)Nn2cnnc2)cc1 do in these assays?
Shiga toxin inh: 19; Tb PYK inh: 4%; Giardia FBPA inh: 8%; RE007 growth inh: 5%; LmPK inhibitor: -7%; Cycloheximide cs: -2

Results for COC(=O)Cc1csc(NC(=O)c2ccc3ncsc3c2)n1 ?
Tb PYK inh: -2%; RE007 growth inh: -7%

Results for COC(=O)Cc1nc(NC(=O)c2cccs2)sc1C ?
Shiga toxin inh: 54*; Tb PYK inh: 9%; Giardia FBPA inh: 22%; RE007 growth inh: -4%; LmPK inhibitor: 0%; Cycloheximide cs: 35*

How did Cc1cccc(C(=O)Oc2csc(=S)n2C(=O)c2cccc(C)c2)c1 do in these assays?
Shiga toxin inh: -4; Tb PYK inh: 28µM*; Giardia FBPA inh: 11%; RE007 growth inh: -16%; LmPK inhibitor: -21%; Cycloheximide cs: -2

What do the screens show for `Cc1cc(C(=O)Nc2ccc3ccccc3c2)c(C)o1`?
Shiga toxin inh: 96*; Tb PYK inh: -4%; Giardia FBPA inh: 0%; RE007 growth inh: 1%; LmPK inhibitor: -9%; Cycloheximide cs: 32*

How did COc1ccc(NCc2ccc(OC)c(OC)c2)cc1 do in these assays?
Shiga toxin inh: 17; Giardia FBPA inh: inconclusive; LmPK inhibitor: 1%; Cycloheximide cs: 15

Results for CCOC(=O)C1CCCN(C(=O)c2cc(Nc3ccc(OC)cc3OC)nc3ccccc23)C1 (stereo unspecified) ?
Shiga toxin inh: 23; Tb PYK inh: -3%; Giardia FBPA inh: -9%; RE007 growth inh: 1%; LmPK inhibitor: 4%; Cycloheximide cs: 26

How did O=C(Cc1ccc(Cl)cc1Cl)OCC(=O)c1ccc[nH]1 do in these assays?
Shiga toxin inh: 59; Tb PYK inh: 1%; Giardia FBPA inh: -10%; RE007 growth inh: -13%; LmPK inhibitor: 3%; Cycloheximide cs: 13

Results for COC(=O)CCCOc1ccc(Cl)cc1Cl ?
Giardia FBPA inh: -4%

How did CC1Cc2cc(/C(O)=C3/C(=O)C(=O)N(Cc4ccco4)C3c3cccs3)ccc2O1 (stereo unspecified) do in these assays?
Shiga toxin inh: 87*; Tb PYK inh: 5%; Giardia FBPA inh: 1%; RE007 growth inh: 13%; LmPK inhibitor: 0%; Cycloheximide cs: 46*

What do the screens show for `CC(=O)c1cccc(NC(=O)C2C3C=CC(C3)C2C(=O)O)c1` (stereo unspecified)?
Shiga toxin inh: 11; Tb PYK inh: 32%; Giardia FBPA inh: 1%; RE007 growth inh: 0%; LmPK inhibitor: -3%; Cycloheximide cs: 2

Results for CS(=O)(=O)c1ccc2nc(NC(=O)C3CC3)sc2c1 ?
Tb PYK inh: -3%; RE007 growth inh: 15%

What do the screens show for `COc1cccc(NC(=O)c2ccc(NS(=O)(=O)c3cccs3)cc2)c1`?
Tb PYK inh: -2%; RE007 growth inh: -12%

Results for Cc1cc(/C=N/NC(=O)c2cccs2)c(C)n1-c1cnccn1 ?
Shiga toxin inh: 59*; Tb PYK inh: -2%; Giardia FBPA inh: -9%; RE007 growth inh: 1%; LmPK inhibitor: 0%; Cycloheximide cs: 48*

What do the screens show for `COc1cccc(NC(=O)c2oc3ccccc3c2NC(=O)c2ccc3c(c2)OCO3)c1`?
Shiga toxin inh: 13; Tb PYK inh: 2%; Giardia FBPA inh: -2%; RE007 growth inh: 2%; LmPK inhibitor: -10%; Cycloheximide cs: 3

How did Cc1cc(OCC(=O)O/N=C(\N)c2ccccc2)ccc1Br do in these assays?
Shiga toxin inh: active; Tb PYK inh: 0%; Giardia FBPA inh: -7%; RE007 growth inh: -2%; LmPK inhibitor: 3%; Cycloheximide cs: 33*

How did Cc1cc(-c2ccc(S(=O)(=O)NCc3ccccc3Cl)s2)on1 do in these assays?
Tb PYK inh: -21%[15.4 µM]

Results for CC(NC(=O)c1cccc(Nc2nc3ccccc3n3nnnc23)c1)c1ccccc1 (stereo unspecified) ?
Tb PYK inh: 3%

Results for O=C(COc1ccccc1)Nc1ccccc1Cl ?
Shiga toxin inh: 108*; Tb PYK inh: -3%; Giardia FBPA inh: 10%; RE007 growth inh: -22%; LmPK inhibitor: -7%; Cycloheximide cs: 41*

What do the screens show for `CC1CC(C(F)(F)F)n2nc(C(=O)O)cc2N1` (stereo unspecified)?
Shiga toxin inh: -22; Tb PYK inh: 4%; Giardia FBPA inh: -5%; RE007 growth inh: 5%; LmPK inhibitor: -5%; Cycloheximide cs: -2

How did CCCNC(=O)COCc1cc(-c2ccc3c(c2)OCO3)on1 do in these assays?
Shiga toxin inh: 36*; Tb PYK inh: 0%; Giardia FBPA inh: -5%; RE007 growth inh: 36%; LmPK inhibitor: 0%; Cycloheximide cs: 29*

Results for COc1ccc(/C=N/NC(=O)c2ccc(NC(=O)c3cccc([N+](=O)[O-])c3)cc2)c(OC)c1 ?
Shiga toxin inh: 20; Tb PYK inh: 2%; Giardia FBPA inh: 1%; RE007 growth inh: -1%; LmPK inhibitor: 2%; Cycloheximide cs: 13

Results for NC(=O)c1cc([N+](=O)[O-])ccc1NCCN1C(=O)c2ccccc2C1=O ?
Shiga toxin inh: 65*; Giardia FBPA inh: 0%; LmPK inhibitor: 0%; Cycloheximide cs: 23*

Results for O=C(COC(=O)C1COc2ccccc2O1)NC(=O)Nc1ccc2c(c1)OCCO2 (stereo unspecified) ?
Shiga toxin inh: 35; Tb PYK inh: -11%; Giardia FBPA inh: 3%; RE007 growth inh: 5%; LmPK inhibitor: 2%; Cycloheximide cs: 15*

Results for O=C(COC(=O)CNS(=O)(=O)c1ccc(F)c(F)c1F)NCCc1ccccc1 ?
Shiga toxin inh: 49*; Tb PYK inh: 0%; RE007 growth inh: -12%; LmPK inhibitor: -7%; Cycloheximide cs: 46*

Results for Cc1ccc(C(=O)COC(=O)c2ccco2)cc1C ?
Shiga toxin inh: 88*; Tb PYK inh: -6%; RE007 growth inh: -14%; LmPK inhibitor: -10%; Cycloheximide cs: 49*

Compound activity (PubChem BioAssay)
